# Assay results from PubChem BioAssay AID1626 (SRMLSC, 2009).
# The campaign covered roughly 220,000 compounds. About 2,000 (0.91%) were called active. Not shown: some 2% with an inconclusive outcome. Rule as the data show it: inconclusive = inhibition above about 80% without an active follow-up result; inactive = below that; test concentration not stated here. Not all results are given here. Measured potencies and affinities stand elsewhere.
# Assay: M. tuberculosis H37Rv growth inhibitors, H37Rv strain (AID 1626);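 also: bacteria incubated seven days before Alamar blue readout; 0% = bacteria only wells and 100% = bacteria with antibiotic wells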
# Details: hits give high values, concentration not given here
row,SMILES,inhibition
1,CCn1c(SCC(=O)c2cccs2)nnc1-c1ccco1,-18.1% (inactive)
2,Nc1nc(Nc2ccc(Cl)cc2)nc(NCc2ccco2)c1[N+](=O)[O-],18.8% (inactive)
3,Cc1cccc(Nc2nc(N)c([N+](=O)[O-])c(NCc3ccco3)n2)c1,22.5% (inactive)
4,Cc1nn(C)c2c(=O)c(=O)c2n(C)[nH]1,-3.16% (inactive)
5,CC(C)CCNC(=O)c1onc(CSc2ccccc2)c1C(=O)NCCC(C)C,19% (inactive)
6,CCn1c(COc2ccc(C)cc2)nnc1SCC(=O)NNC(=O)c1ccc(OC)cc1,4.68% (inactive)
7,S=c1[nH]nc(-c2cccnc2)n1/N=C/c1ccccc1,-12.5% (inactive)
8,CCN1CCN(Cc2ccc(NC(=O)c3ccc(C)c(NC(=O)c4ccnnc4)c3)cc2C(F)(F)F)CC1,-3.04% (inactive)
9,CCN1CCN(Cc2ccc(NC(=O)c3cc(NC(=O)N4CCNC4=O)cc(OC)c3)cc2C(F)(F)F)CC1,-1.27% (inactive)
10,CCN1CCN(Cc2ccc(NC(=O)c3cc(NC(=O)c4nccnc4N)cc(OC)c3)cc2C(F)(F)F)CC1,6.4% (inactive)
11,CCN1CCN(Cc2ccc(NC(=O)c3cc(NC(=O)c4ccno4)cc(OC)c3)cc2C(F)(F)F)CC1,14.6% (inactive)
12,CCN1CCN(Cc2ccc(NC(=O)c3cc(NC(=O)c4ccc5n[nH]nc5c4)cc(OC)c3)cc2C(F)(F)F)CC1,-1.88% (inactive)
13,CCN1CCN(Cc2ccc(NC(=O)c3ccc(C)c(NC(=O)c4ccc5n[nH]nc5c4)c3)cc2C(F)(F)F)CC1,-11% (inactive)
14,Cc1cc(C)cc(NC(=O)CN2C(=O)NC(C)(c3ccccc3)C2=O)c1 (configuration not stated),1.34% (inactive)
15,COc1ccc(-c2nn(-c3ccccc3)cc2/C=C2/SC(=S)N(Cc3ccco3)C2=O)c(C)c1,-0.21% (inactive)
16,Cc1sc(NC(=O)c2ccccc2F)c(CN2CCCCC2)c1C,7.51% (inactive)
17,CCOc1ncccc1C(=O)OCC(=O)c1ccccc1,-3.62% (inactive)
18,COc1ccc(CNC(=O)COC(=O)C2=COCCO2)cc1,46.3% (inactive)
19,CCN(CC(=O)Nc1ccc(NC(C)=O)cc1)CC(=O)Nc1ccccc1C(=O)c1ccccc1,2.54% (inactive)
20,CC(=O)c1ccn(S(=O)(=O)c2ccccc2)c1,4.75% (inactive)
21,CC1(C)Cc2c(cnn2-c2ccccc2)-c2c1c1ccccc1n2CC(O)CBr (configuration not stated),8.54% (inactive)
22,CC1(C)Cc2c(cnn2-c2ccccc2)-c2c1c1ccccc1n2CC(O)CCl (configuration not stated),2.97% (inactive)
23,O=C(Nc1ccc(Cl)cn1)c1ccc(-c2ccc(Cl)c(Cl)c2)o1,9.55% (inactive)
24,COc1cc2nc(Cl)nc(N3CCCCC3)c2cc1OC,1.6% (inactive)
25,COc1cc2nc(-c3ccccc3)nc(N3CCCC3)c2cc1OC,7.03% (inactive)

row,SMILES,inhibition
1,O=c1c2ccccc2nc(SCc2ccncc2)n1CC1CCCO1 (configuration not stated),4.12% (inactive)
2,O=C(Nc1ccc(F)cc1)Nc1csc2ccccc12,57.9% (inactive)
3,O=C(Nc1ccccc1)Nc1csc2ccccc12,14.7% (inactive)
4,CSc1ccccc1NC(=O)Nc1ccc(F)c(Cl)c1,1.15% (inactive)
5,O=C(Nc1ccc(F)cc1F)Nc1ccc(F)cc1F,-3.43% (inactive)
6,CCc1ccc(C2C3=C(CC(C)(C)CC3=O)OC3=C2C(=O)CC(C)(C)C3)cc1,-1.37% (inactive)
7,O=c1[nH]c(/C=C\c2cccnc2)c([N+](=O)[O-])c(=O)[nH]1,-10.6% (inactive)
8,C/C=C/C(=O)OCC(=O)Nc1nc2ccc(C)cc2s1,-7.77% (inactive)
9,COc1cccc(C(=O)NNC(=O)C2CC(C)=C(C)CC2C(=O)O)c1 (configuration not stated),-6.84% (inactive)
10,O=C(NC1CCSC1=O)c1ccc(Oc2ccc(F)cc2)nc1 (configuration not stated),0.17% (inactive)
11,CCCn1nc2cc(C(=O)NCC34CC5CC(CC(C5)C3)C4)ccc2c1OCC,5.26% (inactive)
12,COc1ccc(Br)cc1CNC(=O)C1CCN(S(=O)(=O)N2CCCC2)CC1,-4.95% (inactive)
13,Oc1ccc(N=Nc2ccc3c(c2)OCCO3)c2ncccc12,41% (inactive)
14,Cc1ccc(S(=O)(=O)Nc2ccc(O)c3ncccc23)cc1,-2.86% (inactive)
15,CCS(=O)(=O)c1ccc(N=Nc2ccc(O)c3ncccc23)c(OC)c1,-3.16% (inactive)
16,Cc1cccnc1NCc1ccc(O)c2ncccc12,-8.13% (inactive)
17,Cc1ccc(NCc2ccc(O)c3ncccc23)cc1C,9.65% (inactive)
18,CCS(=O)(=O)c1ccc(OC)c(N=Nc2ccc(O)c3ncccc23)c1,4.79% (inactive)
19,COc1ccccc1N=Nc1[nH]c2ccc(C)cc2c1O,9.9% (inactive)
20,Cc1ccccc1NCc1ccc(O)c2ncccc12,5.07% (inactive)
21,Cc1ccc(-c2nc(C=Nc3cccc(C)c3)c(O)o2)cc1,1.48% (inactive)
22,CCn1c(SCC(=O)Nc2cc(C)on2)nnc1-c1c[nH]c2ccccc12,-1% (inactive)
23,CSc1ccccc1NC(=O)COC(=O)c1ccccc1Cc1ccccc1,7.08% (inactive)
24,N#CC1=C2N=C(N)c3ccccc3N2C2=C(C(=O)CCC2)C1c1ccc(Cl)cc1 (configuration not stated),-9.07% (inactive)
25,Cc1ccc(C(=O)Nc2ccc(N3CCN(S(C)(=O)=O)CC3)cc2)cc1C,-8.49% (inactive)

row,SMILES,inhibition
1,C=CCOc1ccc(/C=C2\C(=N)N3N=C(S(=O)(=O)CC)SC3=NC2=O)cc1OC,-2.08% (inactive)
2,O=C(c1ccco1)N1CCN(CCCCN2C(=O)c3ccccc3C2=O)CC1,-5.13% (inactive)
3,CC1CN(C(=O)c2cc(F)c(F)cc2Cl)CC(C)O1 (configuration not stated),-4.24% (inactive)
4,Clc1ccccc1CN1CCN(CCCc2ccccc2)CC1,6.37% (inactive)
5,Fc1ccc(C(OCCN2CCCC2)c2ccc(Br)cc2)cc1 (configuration not stated),11.1% (inactive)
6,c1ccc(C(OCCN2CCNCC2)c2ccccc2)cc1,-7.41% (inactive)
7,Fc1ccc(C(OCCN2CCCC2)c2ccc(F)cc2)cc1,3.27% (inactive)
8,COc1ccc(C(C)=O)cc1COC(=O)C(CO)NS(=O)(=O)c1ccc(Br)cc1 (configuration not stated),7.85% (inactive)
9,Cc1ccc(C(=O)N2CCN(c3cc4c(cc3[N+](=O)[O-])n(C)c(=O)n4C)CC2)cc1,-9.29% (inactive)
10,CC(C)Sc1nc2c(c(=O)[nH]c(=O)n2C)n1Cc1ccc(Cl)cc1,11.2% (inactive)
11,O=c1c2ccccc2c(-c2ccccc2)nn1-c1ccccc1,8.6% (inactive)
12,CC(C)NC(=O)C(=O)NC1CCCCCC1,-2.43% (inactive)
13,O=[N+]([O-])c1ccc(N/N=C/c2cn(-c3ccccc3)nc2-c2ccccc2)cc1,30.5% (inactive)
14,COc1ccc(/C=N/NC(=O)c2c([N+](=O)[O-])c(C)nn2C)cc1,1.88% (inactive)
15,CS(=O)(=O)c1ccc2nc(NC(=O)c3ccc(NS(=O)(=O)c4cccc([N+](=O)[O-])c4)cc3)sc2c1,34.8% (inactive)
16,CC(=NCC1CCCO1)c1c(O)n(-c2ccccc2C)c(=O)[nH]c1=O (configuration not stated),-6.91% (inactive)
17,N=c1c(C(=O)NCc2ccco2)cc2c(=O)n3ccccc3nc2n1CCc1ccccc1,-6.57% (inactive)
18,CCOCCCn1c(=N)c(C(=O)NCc2ccc3c(c2)OCO3)cc2c(=O)n3cccc(C)c3nc21,26.6% (inactive)
19,CCCn1c(=N)c(C(=O)NCC2CCCO2)cc2c(=O)n3cccc(C)c3nc21 (configuration not stated),-1.86% (inactive)
20,CCNC(=O)c1cc2c(=O)n3cccc(C)c3nc2n(CCc2ccccc2)c1=N,-3.98% (inactive)
21,COc1ccc(N2CCN(C(=O)CCCCCn3c(=O)[nH]c4ccsc4c3=O)CC2)cc1,0.96% (inactive)
22,CS(=O)(=O)N1Cc2ccccc2CC1C(=O)Nc1ccccc1C(N)=O (configuration not stated),0.87% (inactive)
23,CCc1ccc(N2Cc3ccccc3C2)cc1,14.3% (inactive)
24,CN(C)CCNC(=O)/C=N/O,-1.95% (inactive)
25,O=C(NC1CCCCCC1)c1ccccc1-c1ccccc1,36% (inactive)

row,SMILES,inhibition
1,O=C(NC1CCCCC1)c1ccccc1-c1ccccc1,0.73% (inactive)
2,COc1cc(/C=N/NC(=O)CCc2n[nH]c(=O)[nH]c2=O)cc(OC)c1OC,-3.85% (inactive)
3,CCCCN1C(=O)CC(Sc2ncccc2C(=O)O)C1=O (configuration not stated),3.02% (inactive)
4,Cc1cc(N2C(=O)C3CCCN3C2c2cccc(Cl)c2)no1 (configuration not stated),-8.92% (inactive)
5,Cc1ccc(NC(=O)COc2ccccc2[N+](=O)[O-])nc1,0.84% (inactive)
6,CN(C(=O)COc1ccccc1)c1nc(-c2ccc(F)cc2)cs1,-0.64% (inactive)
7,N#CCCN(C(=O)CCl)c1cccc(Cl)c1,32.5% (inactive)
8,Cc1ccc(C(=O)N(CC#N)CC#N)cc1C,0.74% (inactive)
9,Cc1cccc(-c2noc(CCCOc3ccc(Cl)cc3Cl)n2)c1,-7.47% (inactive)
10,Cc1ccc2c(c1)N=C(c1ccc(F)cc1)CO2,-1.59% (inactive)
11,Clc1ccc(C2=Nc3cc(Cl)ccc3OC2)cc1,-4.24% (inactive)
12,COCC(COCCCNC(=O)Nc1ccc(Br)cc1)OC (configuration not stated),2.27% (inactive)
13,CCOC(=O)c1sc(C)c2c1NC1(CCCCC1)NC2=O,2.89% (inactive)
14,O=C(NCc1cccnc1)c1ccccc1CCc1ccccc1,5.46% (inactive)
15,C=CCSc1nnc(-c2cccnc2)o1,-5.82% (inactive)
16,Cc1ccc(S(=O)(=O)Nc2ccc(-c3nnc(SCc4ccccc4Cl)o3)cc2)cc1,0.5% (inactive)
17,N#CCSc1nnc(-c2sc3ccccc3c2Cl)o1,11.6% (inactive)
18,NC(=O)CSc1nnc(-c2ccc([N+](=O)[O-])cc2)o1,-3.14% (inactive)
19,CCOC(=O)CSc1ncc(-c2ccc([N+](=O)[O-])cc2)[nH]1,47.4% (inactive)
20,COC(=O)CSc1nnc(-c2ccncc2)o1,-2.74% (inactive)
21,CSc1nnc(-c2ccc([N+](=O)[O-])cc2)o1,34% (inactive)
22,Cc1ccc(CSc2nnc(-c3ccc(NS(=O)(=O)c4ccccc4)cc3)o2)cc1,11.7% (inactive)
